# Pf gamet viab: P. falciparum stage V gametocyte viability inhibition | P. falciparum stage V gametocytes, ATP luminescence, 24 h | inhibition, % at 10.9 µM | hit rate 0.065% among 150,000 | AID 743093;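 active = inhibition above the mean plus 3 SD of compounds within the control limits, set per campaign, cut at about 38% in these data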;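 note: 0% = DMSO wells and 100% = medium only without gametocytes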
# S1P4 antag: blocks the human S1P4 receptor | S1P4-expressing cells, antagonist mode, reporter read-out | inhibition, % at 4.98 µM | hit rate 0.26% among 220,000 | AID 1510; in the data active = inhibition above about 29%;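 note: 0% = wells stimulated with agonist and 100% = vehicle wells without agonist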
# S1P3 antagonist: S1P3 (human) receptor antagonism. Q99500. CHO S1P3 NFAT-BLA reporter, FRET fluorescence, antagonist mode. inhibition, % at 4.98 µM. hit rate 0.27% among 170,000. AID 485;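 active = inhibition above the plate cutoff, the mean inhibition of test wells on that plate plus 3 SD, cut at about 28% in these data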;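 note: cells challenged with S1P at its EC80 of 0.8 µM; blue over green emission ratio from cleaved BLA substrate after 4 h stimulation; 0% = S1P-stimulated wells and 100% = unstimulated DMSO-only wells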
# Target sequence (Q99500 whole entry, looked up): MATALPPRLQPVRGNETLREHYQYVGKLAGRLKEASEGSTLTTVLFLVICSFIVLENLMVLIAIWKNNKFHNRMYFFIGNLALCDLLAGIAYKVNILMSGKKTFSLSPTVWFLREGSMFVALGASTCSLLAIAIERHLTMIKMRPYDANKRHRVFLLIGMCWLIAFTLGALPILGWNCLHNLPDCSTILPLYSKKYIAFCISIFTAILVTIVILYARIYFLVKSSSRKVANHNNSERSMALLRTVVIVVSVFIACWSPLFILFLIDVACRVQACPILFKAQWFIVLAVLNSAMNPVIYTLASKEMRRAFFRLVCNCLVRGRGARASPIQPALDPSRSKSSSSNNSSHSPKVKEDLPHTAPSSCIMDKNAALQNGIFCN
# S1P4 ag: activates the human S1P4 receptor. O95977. S1P4-expressing cell line, agonist reporter assay. activation, % at 4.98 µM. hit rate 0.35% among 220,000. AID 1509; in the data active = activation above about 11%;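 note: 0% = DMSO vehicle and 100% = reference agonist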
# Hsp70 activator: transcriptional activators of Hsp70. AID 1203. activation, % at 10 µM. HeLa Hsp70 promoter luciferase reporter, luminescence; scaled: vehicle 0, proteasome-inhibitor control 100%. hit rate 0.04% among 200,000;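 active = activation above the mean across all tested compounds plus 3 SD, cutoff set per campaign, cut at about 5.5% in these data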;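 note: 100% = MG132 at 30 µM as the positive control and 0% = DMSO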
# Starred values were filed as active, the others as inactive; . = no result given. An excerpt weighted towards active compounds, which were near 0.83% of everything screened.
SMILES,Pf gamet viab,S1P4 antag,S1P3 antagonist,S1P4 ag,Hsp70 activator
COCCCNC(=O)c1ccc2c(=O)n(Cc3ccc(OC)cc3)c(=O)[nH]c2c1,10,0,-24,-1,0
CCN(c1ccccc1)S(=O)(=O)c1ccc(Cl)c(C(=O)NCC2CCCO2)c1 (configuration not stated),2,6,-3,1,0
O=C(NC(=S)Nc1ccccn1)c1cccc([N+](=O)[O-])c1,-6,-8,-23,0,.
COc1cc(OC)cc(-c2cc3nc(C)c(CCC(=O)NCc4ccccc4)c(C)n3n2)c1,39*,-3,3,-1,.
COc1ccc(Nc2ncc3c(n2)CC(c2ccccc2)CC3=O)cc1 (configuration not stated),.,-9,53*,1,0
Cn1c(-c2c(N)n(C3CCCC3)c3nc4ccccc4nc23)nc2ccccc21,.,4,75*,1,0
CCCc1cc(=O)[nH]c(SCC(=O)N(C)CC(=O)Nc2ccccc2CC)n1,.,-8,4,-1,0
Cc1ccc(C(=O)Nc2cccc(C(=O)NCc3ccco3)c2)cc1,9,8,67*,1,0
O=C1CCCC(=O)C1CS(=O)(=O)c1ccccc1,39*,-3,-7,1,0
COc1ccc(/C=N/NC(=O)c2cc(C34CC5CC(CC(C5)C3)C4)[nH]n2)cc1OC,-1,-1,-8,-1,0
CNc1nc(OC)nc(N2CCOCC2)n1,.,-6,66*,3,0
COc1ccccc1C(c1nnnn1C(C)(C)C)N1CCN(C(=O)c2ccco2)CC1 (configuration not stated),6,7,-15,-2,0
COC(=O)C(C(=O)Nc1ccccc1C)C1CCCCCC1 (configuration not stated),-10,3,-7,2,0
c1csc(CCNc2ncnc3sc4c(c23)CCC4)c1,.,.,94*,.,.
Cc1ccc(/C=N/Nc2cccc(C(=O)O)c2)s1,-18,9,-8,0,0
COc1cccc2c1C(=O)c1c(O)c3c(c(O)c1C2=O)C[C@@](O)(C(C)=O)C[C@@H]3O[C@H]1C[C@H](N)[C@H](O)[C@H](C)O1,.,101*,-2,-3,12*
Cc1cc(/C=c2/sc3nc4ccccc4n3c2=O)c(C)n1-c1ccccn1,-21,-14,.,25*,-1
O=S(=O)(c1cc(Cl)ccc1Cl)N1CCN(Cc2ccc3c(c2)OCO3)CC1,.,12,86*,-4,0
Cc1cc(C)n(C(=O)c2ccc(NC(=O)C3CC3)cc2)n1,.,-8,93*,-2,0
COCCNC(=O)Cc1ccc(Br)cc1,.,6,-10,-1,0
Cc1cccc2c(N)c3c(nc12)CCCC3 (tested in a mixture with another compound),43*,-7,-17,0,0
COC(=O)C(Cc1ccccc1)NC(=O)CC(C)CC(=O)Nc1ccc(C)cc1 (configuration not stated),-13,.,.,.,.
O=C(c1ccc(COc2ccccc2Br)o1)N1N=C(C(F)F)CC1(O)C(F)F (configuration not stated),49*,-5,4,0,0
COC(=O)c1c(NC(=O)c2ccco2)sc2c1C(C(=O)OC)CC2 (configuration not stated),.,-15,54*,1,0
N/C(=N\OC(=O)Cc1ccc(-c2ccccc2)cc1)c1ccncc1,-8,-2,-17,-1,0
SMILES,Pf gamet viab,S1P4 antag,S1P3 antagonist,S1P4 ag,Hsp70 activator
Cc1cc2nc(/N=C(\N)NC(=O)C(C)C)nc(C)c2cc1C,-4,-15,-4,1,.
CC1(C)CC(=O)C2=C(C1)c1c(ccc3ccccc13)NC2c1ccc(Br)o1 (configuration not stated),13,-8,.,1,0
COc1ccccc1OCCOCCOc1ccccc1Cl,51*,1,-1,0,0
CC(C)(C)[C@H]1COC(=O)CCCC/C=C\C[C@H](CC(=O)NCCO)C(=O)N1,1,.,.,.,.
O=C(Nc1ccc(Cl)cc1)Nc1ccccc1Sc1ncc([N+](=O)[O-])s1,2,13,2,1,.
O=C1Cc2ccccc2C(=O)N1OCc1ccc(Cl)cc1,41*,-13,-2,1,0
CCOC(=O)c1ccc(NC(=O)Cn2nc(C)c3ccccc3c2=O)cc1,12,.,.,.,.
COc1cc(C(=O)OC(C)CN2CCCCC2)cc(OC)c1OC (configuration not stated),4,.,.,.,.
CC(NC(=O)c1ccc(N(C)C)cc1)C1CC2CCC1C2 (configuration not stated),22,34*,.,1,0
